Measurements published in the supplement of paper PMC12350171.
Structures can show the parent of a compound that is named as a salt. Values without a mark were called inactive.

What was measured:
Conditions in all cases: 20 µM
[1] = system: Salmonella enterica typhimurium; experiment: growth AUC normalised to DMSO control (fraction of control); higher = less growth inhibition, active = hit call of the paper
Method in brief: (§1)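 For the AUC endpoint, growth curves were integrated by the trapezoidal rule up to the exponential-to-stationary transition and normalised to DMSO controls on the same plate. The curves came from OD578 readings taken hourly for 24 h, in three biological replicates. Pathogens had been passaged anaerobically twice and inoculated at an OD578 of 0.01 into pre-reduced mGAM plates carrying 20 μM compound and 1% DMSO, sealed with breathable membranes. Medium for Haemophilus parainfluenzae also contained hemin and NAD.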

Shigella flexneri = experiment: as above
Method in brief: as §1

Vibrio cholerae = experiment: as above
Method in brief: as §1

[2] = system: Yersinia pseudotuberculosis; experiment: as above
Method in brief: as §1

P. vulgatus RND KO = experiment: growth AUC normalised to DMSO control (median) (fraction of control); higher = less growth inhibition, active = hit call of the paper
Method in brief: (§2)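 Area under the growth curve, calculated by the trapezoidal rule up to entry into stationary phase, was normalised to vehicle wells on the same plate. Strains had been passaged twice overnight without oxygen and then grown in mGAM in 96-well plates from OD578 0.01, each with an approved-drug library compound at 20 μM in 1% DMSO. OD578 was read hourly over 24 h in an anaerobic incubator, and the median of three biological replicates is given.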

P. vulgatus WT = experiment: as above
Method in brief: as §2

[3] = system: S. enterica typhimurium WT; experiment: as above
Method in brief: as §2

[4] = system: S. enterica typhimurium tolC KO; experiment: as above
Method in brief: as §2
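Throughout, for growth AUC normalised to DMSO control (median): active when median AUC fell below 0.1.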

SMILES	growth AUC normalised to DMSO control [1]	growth AUC normalised to DMSO control (Shigella flexneri)	growth AUC normalised to DMSO control (Vibrio cholerae)	growth AUC normalised to DMSO control [2]	growth AUC normalised to DMSO control (P. vulgatus RND KO)	growth AUC normalised to DMSO control (P. vulgatus WT)	growth AUC normalised to DMSO control [3]	growth AUC normalised to DMSO control [4]
CN[C@@H]1[C@H](O)[C@H](NC)[C@H]2O[C@@]3(O)C(=O)C[C@@H](C)O[C@H]3O[C@@H]2[C@H]1O [Spectinomycin dihydrochloride]	0.896 (active)	1.01	1.02	0.933 (active)	1.01	1	0.961	0.871
CCn1cc(C(=O)O)c(=O)c2cc(F)c(N3CCNCC3)cc21 [Norfloxacin]	0.00731 (active)	0.0176 (active)	0.0427 (active)	0.0323 (active)	0.922	0.865	0.00734 (active)	0.0069 (active)
COCC(=O)Nc1c(I)c(C(=O)NCC(O)CO)c(I)c(C(=O)N(C)CC(O)CO)c1I (stereo not given) [Iopromide]	1	1.03	1.06	1.02	1.05	1.05	1.02	1.01
CCN(CC)CCOCCOC(=O)C1(c2ccccc2)CCCC1 [Carbetapentane citrate]	0.995	1	1	1	1.01	1.01	0.995	0.992
CCCCOc1ccc(OCCCN2CCOCC2)cc1 [Pramoxine hydrochloride]	0.998	1.01	1	0.983	1.04	1.03	1	0.988
Cc1ccc(-c2cc(C(F)(F)F)nn2-c2ccc(S(N)(=O)=O)cc2)cc1 [Celecoxib]	1.01	1.02	0.851 (active)	1.03	0.728	0.771	1.01	0.852
CC1(C)O[C@@H]2C[C@H]3[C@@H]4CCC5=CC(=O)CC[C@]5(C)[C@@]4(F)[C@@H](O)C[C@]3(C)[C@]2(C(=O)CCl)O1 [Halcinonide]	1	1.03	0.99	1	0.993	1	1.02	0.967
CCC[C@H](N[C@@H](C)C(=O)N1[C@H](C(=O)O)C[C@@H]2CCCC[C@@H]21)C(=O)OCC [Perindopril]	1.02	1.02	0.963	1.04	1.03	1.04	1.01	1
O=C(OCC(O)CO)c1ccccc1Nc1ccnc2cc(Cl)ccc12 (stereo not given) [Glafenine hydrochloride]	0.981	0.938	0.88	0.941	1.01	0.995	0.997	0.935
COc1cc(Cc2cnc(N)nc2N)cc(OC)c1OC [Trimethoprim]	0.197 (active)	0.0632 (active)	0.0115 (active)	0.157 (active)	0.45	0.259	0.147	0.132
O=C(NCCO[N+](=O)[O-])c1cccnc1 [Nicorandil]	0.995	0.99	0.991	0.999	0.986	0.996	1.01	1.01
CCCCNc1cc(C(=O)O)cc(S(N)(=O)=O)c1Oc1ccccc1 [Bumetanide]	0.969	0.991	0.982	0.995	1.01	1.01	0.996	0.991
CC(=O)OCC(=O)[C@@]1(O)CC[C@H]2[C@@H]3CCC4=CC(=O)CC[C@]4(C)[C@H]3[C@@H](O)C[C@@]21C [Cortisol acetate]	1.03	0.997	1	1	1	1.03	1.01	1
CCN[C@H]1C[C@H](C)S(=O)(=O)c2sc(S(N)(=O)=O)cc21 [Dorzolamide hydrochloride]	1.02	1.04	1.04	1.03	1.05	1.05	1	1.01
CC(C)N1CCN(c2ccc(OCC3COC(Cn4cncn4)(c4ccc(Cl)cc4Cl)O3)cc2)CC1 (stereo not given) [Terconazole]	0.962	0.982	1	0.989	1.06	1.04	1.01	0.97
Nc1nc2n[nH]nc2c(=O)[nH]1 [Azaguanine-8]	1.01	1.05	1.01	0.996	1.01	0.999	0.987	1.01
Cc1c(C)c2c(c(C)c1O)CCC(C)(COc1ccc(CC3SC(=O)NC3=O)cc1)O2 (stereo not given) [Troglitazone]	0.992	0.97	0.986	0.974	0.839	0.892	0.997	0.97
CCCCN1CCCCC1C(=O)Nc1c(C)cccc1C (stereo not given) [Bupivacaine hydrochloride]	1.04	0.973	0.998	0.973	1.01	0.998	0.998	0.985
NC(=O)c1cccnc1 [Nicotinamide]	1.02	1.06	1.05	1.01	1.07	1.1	0.996	1.01
COC(=O)C1=C(C)NC(C)=C(C(=O)OC(C)C)C1c1cccc2nonc12 (stereo not given) [Isradipine]	1.01	1.02	1.02	1	1.02	1.05	1.02	0.979
NC(=O)N/N=C/c1ccc([N+](=O)[O-])o1 [Nitrofural]	0.713 (active)	0.154 (active)	0.01 (active)	0.875 (active)	0.0943 (active)	0.254	0.902	0.818
CCN(CC)Cc1cc(Nc2ccnc3cc(Cl)ccc23)ccc1O [Amodiaquine dihydrochloride dihydrate]	0.974	1.02	1	0.966	1	0.961	0.982	1
COc1cc(N)c(Cl)cc1C(=O)NC1CCN(Cc2ccccc2)CC1 [Clebopride maleate]	0.996	0.998	0.995	1	0.987	0.999	0.998	1
CC(N)(Cc1ccc(O)c(O)c1)C(=O)O (stereo not given) [(L) Methyldopa]	1.01	1.01	1.01	0.973	1.03	1.05	1.01	1.01
N=C(N)N/N=C/c1c(Cl)cccc1Cl [Guanabenz acetate]	0.936 (active)	0.998	1.03	0.973	0.983	0.98	0.946	0.967
CN(C)/N=N/c1[nH]cnc1C(N)=O [Dacarbazine]	0.989	0.976	0.994	1	1.04	1.03	0.997	1
Nc1ccc(/N=N/c2ccccc2)c(N)n1 [Phenazopyridine hydrochloride]	0.969	0.922	0.927	0.958	1.03	1.03	0.989	0.988
O=C(Nc1ccccc1)OCC(CN1CCCCC1)OC(=O)Nc1ccccc1 (stereo not given) [Diperodon hydrochloride]	1.01	1.03	0.999	1.01	0.998	1.01	0.997	0.986
CCCCCCCCNC(C)C(O)c1ccc(SC(C)C)cc1 (stereo not given) [Suloctidil]	1.02	0.995	1	0.937	0.992	1.02	1.02	0.997
CC(=O)O[C@@]12CO[C@@H]1C[C@H](O)[C@@]1(C)C(=O)[C@H](O)C3=C(C)[C@@H](OC(=O)[C@H](O)[C@@H](NC(=O)OC(C)(C)C)c4ccccc4)C[C@@](O)([C@@H](OC(=O)c4ccccc4)[C@H]21)C3(C)C [Docetaxel]	0.995	0.982	1.07	1.04	0.904	0.92	1	1
